In experiment [1] the target is Rap guanine nucleotide exchange factor 3 (Homo sapiens) (UniProt O95398). In words: Confirmatory qHTS for antagonist of cAMP-regulated guanine nucleotide exchange factor 3 (EPAC1) (AID 1645880). Also: nearly all actives have a fitted effect of over 55% in size. Also: potency is read from the fitted curve at half-maximal effect. The procedure, abridged:
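Nucleotide exchange uses 100 nM EPAC1, 250 nM RAP1B-BODIPY-GDP and 50 uM GDP, with compounds in a concentration-titration series. After 5 min at room temperature, fluorescence (480 nm ex/540 nm em) is read every 5 min for 30 min. Data are normalized to control ATA and DMSO.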
In general terms: Quantitative high-throughput screening tests each substance at several concentrations.

For experiment [2] the target is unchanged. The experiment in a line: Confirmatory qHTS for agonist of cAMP-regulated guanine nucleotide exchange factor 3 (EPAC1) (AID 1645881). Also: nearly all actives have a fitted effect of over 75% in size. Also: potency is read from the fitted curve at half-maximal effect.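 As to activation: EPAC1 catalysed release of BODIPY-GDP from Rap1B seen as fluorescence loss; 100% = effect of cAMP agonist control.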
For experiment [3], the target named is Rap guanine nucleotide exchange factor 4 (Homo sapiens) (UniProt Q8WZA2). In words: Confirmatory qHTS for agonist of cAMP-regulated guanine nucleotide exchange factor 4 (EPAC2) (AID 1645884).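 Also: nucleotide exchange releases bodipy-GDP from Rap1 and this lowers its fluorescence; nearly all actives have a fitted effect of over 65% in size.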 Also: potency is read from the fitted curve at half-maximal effect. As to activation: % is scaled to controls: 0 for no effect and ±100 for the full control effect.
For experiment [4] the target is unchanged. In words: Confirmatory qHTS for antagonist of cAMP-regulated guanine nucleotide exchange factor 4 (EPAC2) (AID 1645885). Also: nearly all actives have a fitted effect of over 25% in size. Also: potency is read from the fitted curve at half-maximal effect. As to activity change, negative = inhibition: % is scaled to controls: 0 for no effect and ±100 for the full control effect.
Experiment [5] concerns the target Rap guanine nucleotide exchange factor 3 (Homo sapiens) (UniProt O95398). In words: Counterscreen qHTS for antagonist of cAMP-regulated guanine nucleotide exchange factor 3 (EPAC1) (AID 1645888).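 Also: fluorescence loss as bound BODIPY-GDP is released from Rap1B; % of control where 0% means no effect.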 The procedure, abridged: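 Rap1B–BODIPY-GDP (250 nM) with 50 uM GDP; compounds pin-transferred to 9.74 nM–152 uM final (activator) or from 7.32 nM upwards (inhibitor). Fluorescence Ex/Em 480/540 nm read at 5 and 30 min, then after adding cAMP or buffer, at room temperature.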
In general terms: Counterscreens check selectivity or assay interference.

Records with an inconclusive call do not appear. A number with no mark means an inactive call. The source made the active and inactive calls. Calls follow the shape of the dose curve; as a rule, active = well fitted curve in the direction sought with a large enough effect; inconclusive = small, poorly fitted or top-dose-only effect, or another doubt; inactive = no such curve, though single readings can be large; an effect the other way counts as inactive or inconclusive.

Rap guanine nucleotide exchange factor 4 (Homo sapiens), sequence (Q8WZA2 whole entry, looked up): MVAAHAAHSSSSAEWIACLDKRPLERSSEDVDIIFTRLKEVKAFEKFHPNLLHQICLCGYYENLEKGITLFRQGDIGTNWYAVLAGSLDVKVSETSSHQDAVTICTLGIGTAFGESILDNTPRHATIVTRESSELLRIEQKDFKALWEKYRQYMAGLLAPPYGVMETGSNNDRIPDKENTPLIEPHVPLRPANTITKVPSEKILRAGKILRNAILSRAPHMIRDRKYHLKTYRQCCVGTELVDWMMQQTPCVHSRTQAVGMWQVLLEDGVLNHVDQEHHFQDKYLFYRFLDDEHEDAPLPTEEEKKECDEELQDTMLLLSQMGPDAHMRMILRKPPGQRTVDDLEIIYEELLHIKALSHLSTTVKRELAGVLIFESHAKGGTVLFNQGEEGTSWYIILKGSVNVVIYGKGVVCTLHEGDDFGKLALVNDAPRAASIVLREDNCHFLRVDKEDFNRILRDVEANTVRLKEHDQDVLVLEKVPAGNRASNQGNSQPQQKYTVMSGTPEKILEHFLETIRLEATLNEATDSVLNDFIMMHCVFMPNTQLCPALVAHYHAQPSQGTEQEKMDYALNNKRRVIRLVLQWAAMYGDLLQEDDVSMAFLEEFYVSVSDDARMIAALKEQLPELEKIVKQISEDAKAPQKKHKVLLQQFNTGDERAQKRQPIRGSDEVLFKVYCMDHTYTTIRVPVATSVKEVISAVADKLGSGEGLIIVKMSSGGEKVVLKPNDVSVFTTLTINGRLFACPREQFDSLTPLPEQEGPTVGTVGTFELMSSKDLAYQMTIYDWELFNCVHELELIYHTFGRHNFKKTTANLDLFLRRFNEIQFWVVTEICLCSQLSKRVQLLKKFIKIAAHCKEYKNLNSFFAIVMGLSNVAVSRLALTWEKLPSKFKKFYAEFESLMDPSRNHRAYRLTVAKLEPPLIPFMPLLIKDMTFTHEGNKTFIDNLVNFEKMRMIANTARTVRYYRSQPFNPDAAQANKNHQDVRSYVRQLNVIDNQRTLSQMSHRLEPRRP
Rap guanine nucleotide exchange factor 3 (Homo sapiens), sequence (O95398 whole entry, looked up): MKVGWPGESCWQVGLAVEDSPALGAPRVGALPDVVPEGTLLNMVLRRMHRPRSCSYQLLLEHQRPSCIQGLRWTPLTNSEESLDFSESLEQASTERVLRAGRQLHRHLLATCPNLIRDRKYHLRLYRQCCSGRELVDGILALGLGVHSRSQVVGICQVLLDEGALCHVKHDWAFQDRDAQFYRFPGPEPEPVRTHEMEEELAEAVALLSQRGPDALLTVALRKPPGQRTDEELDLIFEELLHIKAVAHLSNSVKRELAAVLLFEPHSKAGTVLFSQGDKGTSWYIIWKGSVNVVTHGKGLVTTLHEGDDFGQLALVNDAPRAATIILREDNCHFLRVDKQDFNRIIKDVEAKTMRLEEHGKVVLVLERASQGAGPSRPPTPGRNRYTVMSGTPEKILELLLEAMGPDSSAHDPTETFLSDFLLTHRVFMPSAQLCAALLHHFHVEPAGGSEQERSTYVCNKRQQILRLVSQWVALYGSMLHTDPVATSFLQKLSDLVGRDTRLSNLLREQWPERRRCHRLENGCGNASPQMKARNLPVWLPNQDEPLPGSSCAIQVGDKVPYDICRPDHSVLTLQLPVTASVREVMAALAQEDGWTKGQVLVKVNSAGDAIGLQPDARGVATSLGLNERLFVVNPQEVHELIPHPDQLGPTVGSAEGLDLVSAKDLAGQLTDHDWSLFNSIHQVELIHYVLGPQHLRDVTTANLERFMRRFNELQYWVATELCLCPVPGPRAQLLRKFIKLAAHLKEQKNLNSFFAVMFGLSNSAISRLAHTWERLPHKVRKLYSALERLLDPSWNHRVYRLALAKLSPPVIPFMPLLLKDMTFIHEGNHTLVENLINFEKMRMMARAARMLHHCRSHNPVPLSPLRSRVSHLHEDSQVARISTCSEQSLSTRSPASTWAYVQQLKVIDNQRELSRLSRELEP

For `CC1Cc2cc(/C=C3/SC(=S)NC3=O)ccc2O1` (stereo not given), the Potency in experiment [1] was 30.1 µM (active). Further, the Potency result in experiment [2], in experiment [3], in experiment [4] and in experiment [5] was “inactive” in each case.
With `CCOC(=O)c1sc(N2C(=O)C(O)=C(C(=O)c3ccco3)C2c2cccc([N+](=O)[O-])c2)nc1C` (stereo not given), in experiment [1], the Potency is 5.36 µM (active). Moreover, the Potency result in experiment [2], in experiment [3], in experiment [4] and in experiment [5] was “inactive” in each case.
Turning to `Cc1ccc(C)c(N(C)C(=O)c2cn(C)c(=O)c3ccccc23)c1`, the Potency entry in experiment [1], in experiment [2], in experiment [3], in experiment [4] and in experiment [5] was “inactive” in each case.
As for `Oc1ccc(NCc2ccccc2OCc2ccc(Cl)cc2)cc1`, the Potency in experiment [1] is 75.7 µM (active). In addition, the Potency entry in experiment [2], in experiment [3], in experiment [4] and in experiment [5] was “inactive” in each case.
With `Nc1ncnc2c1ncn2[C@@H]1O[C@H](C(=O)N[C@H]2c3ccccc3C[C@H]2OC=O)[C@@H](O)[C@H]1O`, the Potency result in experiment [1], in experiment [2], in experiment [3], in experiment [4] and in experiment [5] was “inactive” in each case.
Turning to `COc1ccc(-c2onc3ccc(C(C)=O)cc23)cc1`, the Potency result in experiment [1] and in experiment [5] was “inactive” throughout. Also, the Potency in experiment [2] is 79.4 µM (active); in experiment [3], 79.4 µM (active); in experiment [4], 19 µM (active).
For `Oc1ccc(Br)cc1C=Nc1cccn2cc(-c3ccccc3)nc12`, the Potency was 84.9 µM (active) in experiment [1] and 75.7 µM (active) in experiment [4]. In addition, the Potency result in experiment [2], in experiment [3] and in experiment [5] was “inactive” in each case.
For `Cc1ccc(NC(=O)c2ccc(Cl)c(S(=O)(=O)N3CCc4ccccc43)c2)nc1`, the Potency entry in experiment [1], in experiment [2], in experiment [3], in experiment [4] and in experiment [5] was “inactive” throughout.
As to `COc1cc(C=NNc2ccc(S(=O)(=O)Nc3ccccc3C(=O)O)cc2[N+](=O)[O-])ccc1O`, the Potency in experiment [1] is 20 µM (active). The Potency entry in experiment [2] and in experiment [4] was “inactive” throughout. Besides, the activation in experiment [3] was -6.92% [at 17.1 µM, percent relative to cAMP agonist control]. Moreover, the activity change, negative = inhibition in experiment [5] is -11.1% [at 30.8 µM].
In the case of `O=C1S/C(=C\c2ccc(N3CCOCC3)o2)C(=O)N1c1ccccc1`, the Potency result in experiment [1], in experiment [2], in experiment [3], in experiment [4] and in experiment [5] was “inactive” each time.
Consider `O=C1OC(c2ccc3ccccc3c2O)(c2ccc3ccccc3c2O)c2ccccc21`, for which the Potency in experiment [1] is 75.7 µM (active). In addition, the Potency result in experiment [2], in experiment [3], in experiment [4] and in experiment [5] was “inactive” in each case.
For the compound `CC(C)(C)c1ccc(N=C2SCC(=O)N2Cc2cccs2)cc1`, the Potency result in experiment [1], in experiment [2], in experiment [3], in experiment [4] and in experiment [5] was “inactive” in each case.
Regarding `O=C1CSC2(C(=O)N(Cc3ccccc3F)c3ccccc32)N1c1ccc(F)cc1` (stereo not given), the Potency entry in experiment [1], in experiment [2], in experiment [3] and in experiment [5] was “inactive” each time. Further, in experiment [4], the outcome is “inactive [at 12.7 µM]”.
Regarding `CC(C)(C)c1cc(NC(=O)COC(=O)c2ccc(O)cc2O)n(-c2ccccc2)n1`, the Potency result in experiment [1], in experiment [2] and in experiment [4] was “inactive” each time. Moreover, in experiment [3], the activation was 8.65% [at 17.1 µM, percent relative to cAMP agonist control]. The activity change, negative = inhibition in experiment [5] was -16.3% [at 30.8 µM].
`NNc1nc2c(Cl)cccc2s1`: the Potency result in experiment [1], in experiment [2], in experiment [3] and in experiment [5] was “inactive” each time. For the same compound, the Potency in experiment [4] is 95.3 µM (active).
For the compound `Clc1ccc(-c2cc3ccccc3nc2N2CCOCC2)cc1`, the Potency result in experiment [1], in experiment [2], in experiment [3], in experiment [4] and in experiment [5] was “inactive” throughout.
Consider `CCN(CC)c1ccc(Nc2nc(-c3cccnc3)cs2)cc1`, for which the Potency entry in experiment [1], in experiment [2], in experiment [3], in experiment [4] and in experiment [5] was “inactive” each time.
Regarding `OC1CCN(c2c3c(nc4cc(-c5cccc(F)c5)nn24)CCCC3)CC1`, the Potency result in experiment [1], in experiment [2], in experiment [3], in experiment [4] and in experiment [5] was “inactive” throughout.
Take `Cn1nc(-c2ccccn2)nc2c(=O)n(C)c(=O)nc1-2`: in experiment [1], the Potency was 1.69 µM (active). Also, the Potency entry in experiment [2], in experiment [3], in experiment [4] and in experiment [5] was “inactive” in each case.
On to `CC1=C(C(=O)OC2CCCC2)C(c2c(Cl)cccc2Cl)CC(=O)N1` (stereo not given), for which the Potency result in experiment [1], in experiment [2], in experiment [3], in experiment [4] and in experiment [5] was “inactive” throughout.
`C=CCOc1ccc(/C=C2\SC(=S)N(C(C(=O)O)c3ccccc3)C2=O)cc1` (stereo not given): the Potency in experiment [1] is 31.6 µM (active). Further, the Potency entry in experiment [2] and in experiment [4] was “inactive” in each case. The activation in experiment [3] was 3.84% [at 17.1 µM, percent relative to cAMP agonist control]. For the same compound, the activity change, negative = inhibition in experiment [5] was -23.9% [at 30.8 µM].
For `COc1ccc(S(=O)(=O)N2CCOC23CCN(S(=O)(=O)c2cc(F)ccc2F)CC3)cc1`, the Potency entry in experiment [1], in experiment [2] and in experiment [4] was “inactive” in each case. The activation in experiment [3] was 4.71% [at 17.1 µM, percent relative to cAMP agonist control]. Further, the activity change, negative = inhibition in experiment [5] was -8.89% [at 30.8 µM].
Take `CC(=O)/C(=C/N(C)C)Sc1ccc(C)cc1`: the Potency result in experiment [1], in experiment [2], in experiment [3], in experiment [4] and in experiment [5] was “inactive” in each case.
Turning to `COc1cc(/C=C2\SC(=S)N(NS(=O)(=O)c3ccccc3)C2=O)cc(OC)c1OC`, in experiment [1], the Potency is 15.1 µM (active). Further, the Potency entry in experiment [2], in experiment [3], in experiment [4] and in experiment [5] was “inactive” in each case.
For `O=C1C(c2ccccc2)=[N+]([O-])c2ccccc21`, the Potency result in experiment [1], in experiment [2], in experiment [3], in experiment [4] and in experiment [5] was “inactive” each time.

Source of the values: PubChem BioAssay (NCATS).
